High-throughput results: PubChem BioAssay, several laboratories
Mcl1 Noxa PPI: Mcl-1/Noxa binding inhibitors, primary screen, biochemical, TR-FRET, 1536-well. Induced myeloid leukemia cell differentiation protein Mcl-1 (Homo sapiens), Q07820. TR-FRET Mcl-1/Noxa peptide binding, 2 h. AID 1022, 2008. inhibition, % at 21.7 µM. actives 1.5% (n = 220,000);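 active = compounds that cut the protein-peptide binding signal by more than 50% relative to plate controls in a single-dose test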;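 also: His-tagged Mcl-1 with rhodamine Noxa BH3 peptide and terbium anti-His antibody; 0% = Mcl-1 plus Noxa peptide wells and 100% = peptide-only wells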
Target sequence (Q07820 whole entry, looked up): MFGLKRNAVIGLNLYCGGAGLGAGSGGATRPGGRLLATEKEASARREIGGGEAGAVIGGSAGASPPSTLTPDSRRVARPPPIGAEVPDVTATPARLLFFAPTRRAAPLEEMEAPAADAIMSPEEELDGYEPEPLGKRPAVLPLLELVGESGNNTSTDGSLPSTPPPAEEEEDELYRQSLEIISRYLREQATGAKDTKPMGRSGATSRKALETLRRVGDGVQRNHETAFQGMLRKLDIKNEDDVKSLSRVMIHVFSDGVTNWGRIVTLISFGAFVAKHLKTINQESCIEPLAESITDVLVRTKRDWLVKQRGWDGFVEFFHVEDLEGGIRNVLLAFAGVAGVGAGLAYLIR
Mcl1 Bid PPI: Mcl-1/Bid binding inhibitors, primary screen, biochemical, TR-FRET, 1536-well. AID 1021, 2008. TR-FRET Mcl-1/Bid-Dy647 peptide binding. actives 0.97% (n = 220,000). inhibition, % at 21.7 µM;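 active = compounds that cut the binding signal by more than half at the single screening dose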;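 also: His-tagged Mcl-1 with europium anti-His antibody binding Bid BH3 peptide; 0% = Mcl-1 plus peptide wells and 100% = peptide-only wells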
TLR9-MyD88 inh: inhibitors of TLR9-MyD88 association in cells, primary screen, cell-based, CHO, BLA complementation, fluorescence; CCF4 FRET ratio; Toll-like receptor 9 (Homo sapiens) + Myeloid differentiation primary response protein …; inhibition, % at 4.98 µM; actives 0.21% (n = 340,000);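 active = inhibition above the mean over all tested compounds plus 3 SD, cut at about 21% in these data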;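 also: 0% = DMSO only wells and 100% = clavulanate BLA inhibitor control wells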
NOD2-RIPK2 inh: NOD2-RIPK2 binding disruptors in cells, primary screen, fluorescence, CHO cells, BLA complementation; actives 0.38% (n = 360,000); Receptor-interacting serine/threonine-protein kinase 2 (Homo sapiens), O43353; CCF4 ratio; inhibition, % at 4.98 µM; AID 624267, 2012; in the data active = inhibition above about 21%;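 also: 0% = vehicle only and 100% = reference blocker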
Bim-Mcl-1: inhibitors of Bim peptide binding to Mcl-1, primary screen, biochemical, bead-based flow cytometry, multiplex. Induced myeloid leukemia cell differentiation protein Mcl-1 (Homo sapiens), Q07820. Bim peptide-Mcl-1 binding. inhibition, % at 10 µM. actives 0.1% (n = 190,000). AID 1009, 2008; in the data active = inhibition above about 40%;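 also: 0% = no compound tracer wells and 100% = peptide blocker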
TLR4 MyD88 comp: inhibitors of TLR4-MyD88 association in cells, primary screen, cell-based, HeLa CL3-4, BLA complementation, FRET ratio; inhibition, % at 8.4 µM; actives 0.18% (n = 200,000); HeLa CL3-4 TLR4/MyD88 BLA complementation; AID 861, 2007; in the data active = inhibition above about 25%;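 also: 0% = vehicle and 100% = reference inhibitor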
The depositor's hits bear a star; nt = no result shown. In the library only some 1.8% were active in any assay of this set; here they are far more common.

SMILES	Mcl1 Noxa PPI	Mcl1 Bid PPI	TLR9-MyD88 inh	NOD2-RIPK2 inh	Bim-Mcl-1	TLR4 MyD88 comp
O=C(NCc1cccnc1)c1ccc(S(=O)(=O)N2CCCCC2)cc1	24	9	3	-9	0	-5
COc1ccc(-c2csc(Nc3ccc(S(N)(=O)=O)cc3)n2)cc1OC	51*	-30	0	-5	1	-13
O=C(c1ccc(F)cc1)N1CCN(C2CC3CCC2C3)CC1 (stereo not drawn)	7	-17	-6	-7	5	-4
Cc1cc(C)c2c(c1)C1C=CCC1C(c1ccc(S(=O)(=O)N3CCOCC3)cc1)N2 (stereo not drawn)	95*	70*	-1	-6	0	-3
CCN1CCN(CCCNC(=O)c2ccc(NC(=O)C3=C(C)OCCS3)cc2)CC1	nt	nt	-4	-3	nt	nt
O=c1c2ccccc2sn1-c1cc(S(=O)(=O)N2CCOCC2)ccc1N1CCCC1	64*	-108	-2	-8	-16	4
C#CCOCCOCCOCCNc1nc(N2CCN(C(=O)[C@H](CCCCN)n3cc(CC(C)O)nn3)CC2)nc(N2CCN(C(=O)[C@H](Cc3ccc(O)cc3)n3cc(CCO)nn3)CC2)n1 (stereo partly drawn)	nt	nt	-4	-1	nt	nt
CC1=C(C(=O)OCC(C)C)C(c2ccsc2)NC(=O)N1 (stereo not drawn)	79*	-5	-2	-5	-3	-6
COc1ccc(/C=C(\C#N)C(=O)Nc2cccc3ncccc23)cc1OC	55*	-38	3	4	nt	nt
Cc1ccc2nc(-c3ccc(NC(=O)CSCC(=O)O)cc3)sc2c1	9	19	0	0	nt	nt
O=S(=O)(Nc1c(S(=O)(=O)c2ccccc2)c2nc3ccccc3nc2n1C1CCCCC1)c1ccccc1	55*	57*	7	12	-5	3
NC(=S)n1[nH]c(-c2ccc([N+](=O)[O-])cc2)c(N=Nc2ccc(Cl)cc2)c1=O	73*	98*	-6	-1	0	10
O=C(c1ccc2nc(-c3ccco3)c(-c3ccco3)nc2c1)N1CCN(c2ncccn2)CC1	100*	-47	6	0	8	-5
NC(N)=NS(=O)(=O)c1ccc(NC(=S)NC(=O)/C=C/c2ccco2)cc1	-62	0	3	-10	-1	4
O=c1[nH]c2cc3ccccc3cc2nc1C(F)(F)F	3	-3	-7	4	0	3
O=C(NCc1ccncc1)[C@@H]1CCCN1C(=O)[C@H]1CCCN1C(=O)c1c(F)cccc1F	nt	nt	nt	4	nt	nt
Nc1c(-c2cccc(Cl)c2)cnc2c(-c3ccccc3)cnn12	nt	nt	-10	-4	nt	nt
CCCN1C(=O)/C(=C/c2cc(C)n(C)c2C)SC1=Nc1ccc(OC)cc1	16	-94	-14	-7	0	11
COc1ccccc1OCCCC(=O)Nc1ccc(N2CCOCC2)cc1	11	-45	-2	10	1	2
O=C(O)c1ccc(Nc2nc(-c3cc4ccccc4oc3=O)cs2)cc1O	97*	-87	nt	-7	0	5
CN(C)c1ncc(/C=C2/C(=O)NC(=S)N(C3CCCCC3)C2=O)cn1	61*	9	nt	nt	0	8
COc1ccc(Cl)cc1NC(=O)NNC(=O)C(=O)Nc1ccc(F)cc1	nt	nt	-3	-8	nt	nt
CC(/C=C/c1ccco1)=N/NC(=O)Cc1cccs1	87*	5	4	4	-5	7
COc1cc(NS(=O)(=O)c2ccc(NC(=S)NC(=O)c3sc4ccccc4c3Cl)cc2)ncn1	55*	-8	-6	-8	-2	1
CCN(Cc1ccncc1)C(=O)c1cc(COc2ccc(OC)cc2Cl)on1	nt	nt	-2	-8	nt	nt
SMILES	Mcl1 Noxa PPI	Mcl1 Bid PPI	TLR9-MyD88 inh	NOD2-RIPK2 inh	Bim-Mcl-1	TLR4 MyD88 comp
CC(=O)c1ccc(OCc2cc(C(=O)N(C)C(C)c3nccs3)no2)cc1 (stereo not drawn)	nt	nt	-17	-6	nt	nt
C#CCOCCOCCOCCNc1nc(N2CCN(C(=O)[C@H](Cc3cc4ccccc4[nH]3)n3cc([C@@H](N)C(C)CC)nn3)CC2)nc(N2CCN(C(=O)[C@H](CCCCN)n3cc([C@@H](N)CC(C)C)nn3)CC2)n1 (stereo partly drawn)	40	78*	nt	nt	0	9
NNC(=O)COc1ccc(F)cc1	30	-12	-5	3	-2	-13
CC(O)CN(CCC(N)=O)CCC(N)=O (stereo not drawn)	15	52*	0	-4	-1	2
CC(C)c1ccc(S(=O)(=O)/N=C2/C=CC(=O)c3ccccc32)cc1	78*	0	nt	nt	0	5
COc1cccc(CNCc2cc(OC)cc(OC)c2)c1	nt	nt	-10	-7	nt	nt
Cc1ccc(C(=O)NCC(=O)OC(C)C(=O)Nc2ccc(N(C)C)cc2)cc1C (stereo not drawn)	71*	-60	11	-7	1	6
O=C(Nc1n[nH]c(C(F)(F)F)n1)C1CC1	4	-4	-4	-10	43*	-6
COC(=O)[C@@]1(Cc2ccc(F)cc2)[C@H]2c3cc(C(=O)N4CCCC4)n(CCc4ccc(OC)c(Br)c4)c3C[C@H]2CN1C(=O)c1ccccc1	nt	nt	nt	-13	nt	nt
COc1ccc(C(=O)O)cc1NC(=S)NC(=O)c1ccc(-c2ccc(Cl)cc2)o1	75*	10	-7	1	0	5
C#CCOCCOCCOCCNc1nc(N2CCN(C(=O)[C@H](CCC(=O)O)n3cc(C(N)CC(C)C)nn3)CC2)nc(N2CCN(C(=O)[C@H](CCC(=O)O)n3cc(C(N)[C@H](C)CC)nn3)CC2)n1 (stereo partly drawn)	36	76*	-3	8	1	8
COc1ccc(OCC(O)CN2CCN(Cc3ccc4c(c3)OCO4)CC2)cc1 (stereo not drawn)	24	-12	-4	3	-1	7
O=C(O)CSc1nnc(NC(=O)CN2CCOCC2)s1	nt	nt	-8	-6	nt	nt
COCCNC(=S)N(C)[C@H]1C[C@H]2c3cc(-c4ccccc4)ccc3CCN2C(=O)[C@H]1[C@H](C)O	nt	nt	10	-4	nt	nt
CC1CCN(CC(=O)Nc2cccc(C(=O)Nc3cccc(C(F)(F)F)c3)c2)CC1	38	7	-4	-12	-5	-2
CC(C)c1cccc(C(C)C)c1NC(=O)c1ccc(-c2cc(Cl)ccc2Cl)o1	nt	nt	nt	-2	nt	nt
Cc1ccc(S(=O)(=O)SC/C=C/CSS(=O)(=O)c2ccc(C)cc2)cc1	nt	nt	20	7	nt	nt
CCCOc1ccc(-c2nnc(N)s2)cc1	62*	-37	7	-14	-3	0
CCCCNC(=O)Nc1nnc(-c2ccccc2)o1	10	59*	-5	0	2	-12
C=C(C)C(=O)Nc1cccc(C2=NOC3(C2)C[C@@H](C(N)=O)N(C(=O)c2cc([N+](=O)[O-])cc([N+](=O)[O-])c2C)C3)c1 (stereo partly drawn)	74*	-47	-6	-6	nt	nt
O=C(Nc1ccc2c(c1)nc1n2CCN(C2CCCCC2)C1)NC1CCCCC1	41	-25	nt	nt	-5	8
O=C(Nc1c2c(nn1-c1ccccc1)CS(=O)(=O)C2)C1CC1	nt	nt	4	-7	nt	nt
O=C(OCc1cccc(F)c1)c1ccc2c(=O)n3c(nc2c1)CCC3	-3	61*	1	-4	nt	nt
